From PubChem BioAssay
This is a sample that favours compounds with a hit; in the whole collection about 2.6% have one here.
PAFAH1B3 inh: blocks human PAF acetylhydrolase 1B catalytic subunit 3. Q15102. recombinant PAFAH1B3, FP-rhodamine probe, fluorescence polarization. actives 0.28% (n = 340,000). inhibition, % at 3.39 µM;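 active = inhibition above the screen-wide average of all tested compounds plus 3 SD, cut at about 25% in these data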;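 note: 0% = enzyme with DMSO only and 100% = wells lacking PAFAH1B3 protein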
PAFAH2 FP inh: PAFAH2 (human) inhibition. Q99487. recombinant PAFAH2, FP-rhodamine activity probe, fluorescence polarization. inhibition, % at 3.39 µM. actives 0.99% (n = 340,000). AID 492956;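 active = inhibition above the mean over all tested compounds plus 3 SD, cut at about 30% in these data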;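 note: inhibitors block probe labeling of enzyme so polarization drops; 0% = enzyme with DMSO and 100% = wells lacking PAFAH2 protein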
PAFAH1B2 FP inh: inhibitors of human PAFAH1B2. P68402. recombinant PAFAH1B2, FP-rhodamine activity probe, fluorescence polarization. inhibition, % at 3.39 µM. actives 1.2% (n = 340,000). AID 492953;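 active = inhibition above the mean of all tested compounds plus 3 SD, cut at about 24% in these data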;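 note: 0% = enzyme with DMSO and 100% = wells lacking PAFAH1B2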
Target sequence (P68402 whole entry, looked up): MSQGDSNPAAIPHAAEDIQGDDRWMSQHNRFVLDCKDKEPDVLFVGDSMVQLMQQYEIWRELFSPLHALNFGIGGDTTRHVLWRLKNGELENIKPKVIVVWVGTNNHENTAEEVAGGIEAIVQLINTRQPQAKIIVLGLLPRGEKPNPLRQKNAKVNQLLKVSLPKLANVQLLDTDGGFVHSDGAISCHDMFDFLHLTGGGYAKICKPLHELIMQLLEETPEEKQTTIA
pPAFAH inh: pPAFAH (human) enzyme inhibition | Q13093 | recombinant pPAFAH, FP-rhodamine probe fluorescence polarization | inhibition, % at 3.39 µM | actives 1.5% (n = 330,000);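 active = inhibition above the mean inhibition across the screen plus 3 SD, cut at about 25% in these data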;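 note: inhibitors block binding of the rhodamine activity-based probe so polarization drops; 0% = enzyme with DMSO and 100% = wells lacking pPAFAH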
PKA-R1A act: PKA-R1A complex activation. AID 504707. actives 0.083% (n = 340,000). activation, % at 11.4 µM. PKA-R1A dissociation, Cy5-IP20 fluorescence polarization; scaled: DMSO 0%, 113 µM cGMP 100%. P00514+P68181;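 active = percent activation above the mean of all tested compounds plus 3 SD, cut at about 19% in these data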;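 note: higher means more PKAc released from R1A so a rise in polarization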
PKA-R2B act: activates the human PKA-R2B holoenzyme complex | P22694+P31323 | PKA-R2B holoenzyme dissociation, Cy5-IP20 fluorescence polarization; R2B truncated from residue 108, S112A mutant; 0% DMSO only, 100% 113 µM cGMP | activation, % at 11.4 µM | actives 0.079% (n = 340,000);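 active = activation above a cutoff set at the mean over all compounds plus 3 SD, cut at about 18% in these data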;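 note: higher means more holoenzyme dissociation and a rise in polarization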
Target sequence (P31323 whole entry, looked up, other chains not shown, the tested form may be a part): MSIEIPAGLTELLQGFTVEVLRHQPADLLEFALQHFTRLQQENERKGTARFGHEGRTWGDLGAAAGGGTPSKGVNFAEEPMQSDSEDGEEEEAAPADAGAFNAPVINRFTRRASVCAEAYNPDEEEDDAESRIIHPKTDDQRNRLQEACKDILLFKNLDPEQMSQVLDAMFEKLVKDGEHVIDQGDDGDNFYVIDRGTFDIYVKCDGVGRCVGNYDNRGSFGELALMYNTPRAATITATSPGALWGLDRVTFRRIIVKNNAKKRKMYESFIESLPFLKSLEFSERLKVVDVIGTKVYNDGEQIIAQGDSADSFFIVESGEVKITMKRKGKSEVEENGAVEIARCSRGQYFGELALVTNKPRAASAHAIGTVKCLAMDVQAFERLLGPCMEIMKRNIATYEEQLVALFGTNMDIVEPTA
* hit, by the source's call; / = not tested or not shown.

SMILES	PAFAH1B3 inh	PAFAH2 FP inh	PAFAH1B2 FP inh	pPAFAH inh	PKA-R1A act	PKA-R2B act
ONC(=Nc1ccc(Cl)cc1)c1ccccc1	2.2	2.0	36.0*	-0.6	-10.6	0.7
O=C1C(C2=C(O)c3ccccc3C2=O)=Nc2ccccc21	55.3*	53.1*	20.1	25.6*	-11.1	-9.4
CC(C)OC(=O)c1ccc(NCc2cc(O)ccc2O)cc1	9.7	8.3	7.4	/	4.6	10.9
COCCCNC(=O)c1ccc(N2CCCC2)c(NS(=O)(=O)c2ccc(C)cc2)c1	9.7	17.5	-1.2	5.1	6.8	0.7
CC(C)Oc1ccc(S(=O)(=O)N2CCOCC2)cc1NC(=O)Cc1c(F)cccc1Cl	4.4	0.1	2.8	-5.3	-2.2	4.5
CCN(CC)S(=O)(=O)c1ccc(/C=C/C(=O)OCC(=O)NCc2ccco2)cc1	-5.8	74.8*	8.7	30.0*	0.9	-2.7
COc1ccc(N(CC(=O)NCc2ccccc2Cl)S(=O)(=O)c2c(C)n[nH]c2C)cc1	11.6	-4.2	-0.2	0.6	-9.6	-4.2
COc1cccc(C2Nc3c(F)cc(Br)cc3C3C=CCC32)c1OC (stereo not drawn)	15.8	9.2	2.0	0.4	5.8	2.5
CCc1nc(SCC(=O)Nc2ccccc2Cl)n[nH]1	-2.7	-1.8	-1.5	0.6	-3.4	-6.4
CC(C)(C)c1sc(N)nc1-c1ccccc1	4.4	-8.8	26.9*	9.0	-6.5	-0.6
CCN(CC)c1ccc(/C=C(\C#N)C(=O)c2ccc(Br)cc2)cc1	41.0*	81.1*	55.2*	-4.0	-4.0	-5.8
COc1ccc(OC)c2[nH]c(C(=O)N/N=C/c3ccccc3O)cc12	42.3*	30.4*	34.1*	19.0	-7.5	-0.5
O=C(OCC(=O)N1CCN(C(=O)c2ccco2)CC1)c1cncc(Br)c1	12.8	3.5	6.6	0.6	3.8	-3.1
COCCN(C(=O)CCc1ccccc1OC)c1nnc(-c2cccnc2)s1	2.2	5.9	5.5	25.5*	0.0	0.5
Cc1cc(C(C)(C)C)cc(S(=O)(=O)Nc2cccc(C(=O)O)c2)c1C	6.5	3.0	30.1*	2.7	0.1	-2.6
COc1ccccc1C(=O)COC(=O)C1(C)CC1(Cl)Cl (stereo not drawn)	10.2	1.9	4.1	5.5	-4.8	-11.6
C/C(=N\OC(=O)c1ccc(Cl)c(Cl)c1)c1sc(C)nc1C	5.6	5.5	0.5	33.9*	-3.0	-3.3
COC1=C(N)C(=O)c2nc(C)ccc2C1=O	62.9*	17.7	26.7*	/	2.2	11.2
CNc1snc(C)c1C(=O)OCC(=O)NCc1ccccc1OC	-2.3	5.9	4.3	-4.6	-7.3	-0.6
COc1ccccc1C/C(N)=N/OC(=O)c1ccc(C)c([N+](=O)[O-])c1	4.7	24.2	2.1	6.5	-3.7	-0.5
Cc1ccc(CNC(=O)c2ccc3c(=O)c(O)c(-c4ccc(C)cc4)[nH]c3c2)cc1	11.5	-21.6	7.7	26.7*	-12.2	-16.8
CCOC(=O)C1CCN(CC(O)COCc2ccc(Cl)cc2)CC1 (stereo not drawn)	1.4	0.5	2.6	3.3	3.7	-4.4
COc1cccc2c(SCC(=O)N/N=C/c3ccc(O)c(O)c3)cc(C)nc12	/	/	/	15.8	/	/
CCc1ccc2c(CN(C)Cc3ccc(OC(F)F)c(OC)c3)cc(=O)oc2c1	1.9	-0.3	6.8	5.9	-8.5	11.6
CC(C)CCNC(=O)Cc1c(C(=O)O)[nH]c2ccc(Cl)cc12	7.1	6.5	50.2*	5.0	-4.1	3.0
SMILES	PAFAH1B3 inh	PAFAH2 FP inh	PAFAH1B2 FP inh	pPAFAH inh	PKA-R1A act	PKA-R2B act
C[C@@H]1CN([C@@H](C)CO)C(=O)c2cc(Br)cnc2O[C@H]1CN(C)C(=O)Nc1ccc2c(c1)OCO2	/	/	/	/	0.8	-5.5
CC(C)(C)C1CCC2(CC1)C(C#N)=C(SCC(=O)Nc1ccccc1)NC(=O)C2C#N (stereo not drawn)	8.1	5.0	57.5*	8.9	-8.0	-5.1
O=c1cc(-c2ccccc2)nc2cc(-c3ccco3)[nH]n12	3.2	-7.4	0.8	27.1*	-2.4	-7.8
CN(C)C(=S)Oc1ccccc1-c1ccccc1OC(=S)N(C)C	5.3	-7.9	6.1	-5.9	-11.5	-6.0
COc1ccc(C(=O)NCCOc2ccccc2Cl)c(OC)c1OC	15.6	4.4	-5.7	1.6	-11.8	-5.9
COc1ccc2nc(-c3ccco3)c(-c3ccco3)nc2c1	32.7*	56.4*	26.3*	46.8*	-9.1	9.2
NC(=O)c1sc2nc3c(c(-c4ccc(Cl)cc4)c2c1N)CCCC3	7.2	7.0	3.6	29.6*	-10.9	-5.1
CCOC(=O)c1cc(C#N)c(SC(C)C(=O)NC2CCCCC2)nc1C (stereo not drawn)	-3.8	1.8	4.7	-1.2	4.3	1.0
O=c1[nH][nH]c(-c2ccccc2)c1-c1ccccc1	11.7	3.1	24.9*	/	1.9	-3.2
CCCc1cc(=O)[nH]c(SCc2ccc(F)cc2)n1	6.5	1.9	11.1	30.6*	-3.7	-4.3
CC(NC(=O)c1cc2cc(Br)ccc2oc1=N)c1ccccc1 (stereo not drawn)	1.9	9.3	37.0*	6.5	-4.6	4.0
N#C/C(=C\c1cc(Br)ccc1F)C(=O)NC1CC1	11.8	-5.0	-3.6	2.4	-16.4	3.2
CN(C)C(=O)NC1CCCCCCCCCCC1	11.8	0.9	36.4*	-1.2	-7.2	-10.3
Cc1cc2c(cc1S(=O)(=O)Nc1ccc(OC(F)(F)F)cc1)OCC(=O)N2	7.8	1.8	13.5	34.1*	3.2	-5.3
Cn1cccc1/C=N\NC(=O)C1COc2ccc(C(C)(C)C)cc2O1 (stereo not drawn)	3.5	7.7	9.9	19.5	-3.8	-10.6
Cc1[nH]c(C)c(S(=O)(=O)N2CCN(c3ccccc3F)CC2)c1C(=O)N1CCCC1	1.5	5.7	6.0	8.5	-4.0	-14.9
NS(=O)(=O)c1ccc(Nc2nc3ccccc3nc2NS(=O)(=O)c2cccc([N+](=O)[O-])c2)cc1	16.8	4.3	13.1	30.7*	-3.1	-3.6
CCOc1cc(CNCCO)cc(Br)c1OCc1ccccc1Cl	8.1	-3.7	-1.4	15.8	2.4	-4.3
COc1ccccc1C=NN=C1c2ccccc2-c2ccccc21	5.3	-8.2	1.4	/	-1.0	4.4
